The source of these data is PubChem BioAssay (NCI).

The panel holds about 83,000 compounds, 20% with a hit somewhere; the sample as a whole holds those more often.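 Treatment: one concentration, 48 hours, 96-well format. Scoring: percent growth, with anything below 10 considered active.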 A number with no mark means an inactive call. The source made the active and inactive calls.

What all share (assay): NCI-60 one-dose screen, 48 h (100 = growth as untreated, 0 = no growth, -100 = all killed)
Settings in all cases: 10 µM

For assay [1], the system named is NCI-H23 lung.
Assay [2] deals with NCI-H226 lung.
The subject of assay [3] is NCI-H322M lung.
The test system of assay [4] is HOP-62 NSCLC.
Assay [5] concerns NCI-H460 lung.
The test system of assay [6] is HOP-92 NSCLC.
In assay [7] the test system is NCI-H522 lung.
Assay [8] relates to A549/ATCC NSCLC.
Assay [9] deals with 786-0 renal.
Assay [10] has as its system COLO 205 colon.

`O=NN(CCCl)C(=O)NCc1ccc(-c2ccc(CNC(=O)N(CCCl)N=O)cc2)cc1`: the growth in [1] was 103%; in assay [2] it was 96.7%; in assay [3], 86.2%; in [4], 91.5%; in assay [5], 97.8%; in [6], 96.5%. In addition, the growth in assay [7] was 81.7%; in assay [8] it was 87.1%; in assay [9], 94.8%; in assay [10], 104%.
In the case of `[O-]c1c[n+](-c2ccc(Cl)cc2)no1`, the growth in assay [1] was 106%; in assay [2] it was 103%; in assay [3], 94.1%; in [4] it was 91.3%; in assay [5], 101%; in [6], 83.8%. Moreover, the growth is 122% in assay [7], 108% in assay [8], 108% in [9] and 103% in assay [10].
As to `COc1ccc(CSc2nc3cc(OC)c(OC)cc3c(=O)n2-c2ccc(OC)cc2OC)cc1`, the growth is 78.3% in assay [1]; 78.4% in [2]; 80.6% in assay [3]; 101% in assay [4]; 90.6% in assay [5]; 75.5% in assay [6]. For the same molecule, the growth was 68.6% in [7], 80.8% in [8], 95.7% in assay [9] and 101% in [10].
As for `O=C(Nc1ccc(Oc2ccc(Nc3nc4ccccc4s3)cc2)cc1)Nc1ccc(Cl)c(Cl)c1`, the growth in [1] was 8.31% (active); in assay [2] it was 46.5%; in assay [3], 56.6%; in assay [4], 47%; in assay [5], 15.8%; in assay [6] it was 37.9%. The growth in assay [7] was 7.82% (active); in [8], 32.8%; in [9], 43.3%; in assay [10] it was 31.1%.
Regarding `N#CN1CC[C@H](C(=O)Nc2ncc(-c3ccncc3)s2)C1`, the growth in assay [1] was -22% (active); in assay [2] it was -9.42% (active); in assay [3], 11.1%; in assay [4], -7.49% (active); in assay [5], 3.58% (active); in assay [6], -0.157% (active). The growth in assay [7] was -37.8% (active); in assay [8], -32.4% (active); in [9], 5.77% (active); in [10] it was -55.4% (active).
In the case of `NC1CCC(Nc2nc(NCc3ccc(-c4cccs4)nc3)c3ncn(C4CCCC4)c3n2)CC1` (stereo not given), the growth was -33.8% (active) in assay [1]; -9.23% (active) in assay [2]; 19% in assay [3]; -2.05% (active) in [4]; 3.28% (active) in [5]; -13% (active) in assay [6]. Besides, the growth in [7] was -52.6% (active); in assay [8], 4.31% (active); in assay [9], 0.15% (active); in [10], -51.4% (active).
On to `CC(=O)Nc1nc(C)c(C(=O)N/N=C/c2cccn2C)s1`, for which the growth is 96% in assay [1]; 90.7% in [2]; 150% in assay [3]; 109% in [4]; 109% in [5]; 56.1% in assay [6]. In addition, the growth is 86% in assay [7], 104% in assay [8], 111% in assay [9] and 125% in [10].
For the molecule `NCCNc1ccc2cc(-c3nc4ccccc4[nH]3)c(=O)oc2c1`, the growth in assay [1] is 90.7%; in assay [2], 87.4%; in assay [3], 103%; in assay [4], 94.7%; in [5] it was 98.9%; in assay [6], 82.7%. Besides, the growth in assay [7] was 97.3%; in assay [8] it was 102%; in assay [9] it was 106%; in [10], 104%.
For the molecule `CCCCCCCCCCCCCC[n+]1ccccc1`, the growth in assay [1] is -11.7% (active); in assay [2], -19% (active); in assay [3] it was 16.9%; in [4] it was -62% (active); in assay [5], -44.8% (active); in assay [6], -50.8% (active). The growth was -66.9% (active) in assay [7], -55.8% (active) in assay [8], -53.5% (active) in assay [9] and -93% (active) in assay [10].
As for `CC(=O)n1nc(C(=O)OC(C)(C)C)c2cc(F)c(F)cc21`, the growth in assay [1] is 101%; in assay [2], 105%; in assay [3] it was 102%; in [4], 99%; in [5], 102%; in assay [6], 83%. Also, the growth in assay [7] is 83.2%; in assay [8], 95.9%; in assay [9], 97.5%; in [10], 103%.
Regarding `Cc1nc2sccn2c1-c1csc(Nc2cccc(Cl)c2C)n1`, the growth in assay [1] was 52.1%; in [2], 57.3%; in assay [3], 81%; in [4], 79.3%; in assay [5], 61.2%; in assay [6] it was 16.3%. Also, the growth in assay [7] was 41.8%; in assay [8] it was 37.5%; in [9], 63.3%; in assay [10] it was 69.7%.
`CCCCCCCCCCCCCCCC(=O)N1CCN(C)CC1`: the growth in assay [1] was 85.1%; in assay [2], 106%; in [3], 71.3%; in [4], 89%; in assay [5] it was 68.6%; in assay [6] it was 31.7%. In addition, the growth is 17.1% in [7], 95.5% in [8], 86% in assay [9] and 68.6% in assay [10].
`CNC(=O)c1cc(Oc2ccc(NC(=O)Nc3ccc(Cl)c(C(C)(C)C)c3)c(F)c2)ccn1`: the growth is 19.7% in assay [1]; 36.2% in assay [2]; 107% in assay [3]; 64.4% in assay [4]; 48.8% in assay [5]; 75.9% in assay [6]. Also, the growth in assay [7] is 28.7%; in assay [8], 37.4%; in assay [9] it was 79%; in assay [10], 19.6%.
On to `COc1ccc(-c2[nH]ncc2-c2cc(OC)c(OC)c(OC)c2)cc1`, for which the growth is 24.9% in assay [1]; 58.7% in assay [2]; 21.8% in [3]; 35.6% in assay [4]; 4.05% (active) in assay [5]; -10.4% (active) in [6]. The growth is -36.8% (active) in assay [7], 18% in assay [8], 3.72% (active) in [9] and -72.4% (active) in assay [10].
As to `CCN(CC)CCOC(=O)c1ccc(N=Nc2ccc(O)c(OC)c2)cc1`, the growth in assay [1] was 94.5%; in assay [2], 90.4%; in assay [3], 90.9%; in assay [4] it was 98.8%; in assay [5] it was 110%; in [6] it was 94.6%. The growth in [7] is 63.8%; in [8] it was 91.1%; in assay [9] it was 95.9%; in assay [10] it was 107%.
On to `O=[N+]([O-])C1CC2C=CC1C2` (stereo not given), for which the growth in assay [1] is 100%; in assay [2] it was 94.9%; in assay [3] it was 91.1%; in [4], 93.3%; in [5] it was 108%; in [6] it was 110%. For the same molecule, the growth is 101% in assay [7], 92.3% in assay [8], 90.4% in assay [9] and 115% in assay [10].
On to `CCCCOCC(=O)NC(NP(=O)(N(C)C)N(C)C)C(Cl)(Cl)Cl` (stereo not given), for which the growth is 101% in [1]; 109% in assay [2]; 127% in assay [3]; 81.2% in assay [4]; 110% in [5]; 97.7% in assay [6]. The growth is 107% in assay [7], 102% in assay [8], 92.5% in [9] and 109% in assay [10].
In the case of `Cc1nc(N)sc1Sc1nc2ccc(Cl)cc2c(=O)n1-c1ccc(Oc2ccccc2)cc1`, the growth in [1] is 74%; in [2] it was 86.4%; in assay [3], 111%; in assay [4] it was 116%; in [5], 82%; in [6] it was 74.4%. Further, the growth in assay [7] is 85.3%; in [8], 70.2%; in [9] it was 68.5%; in assay [10] it was 102%.
As for `COc1cccc2c1O/C(=C\c1ccc([N+](=O)[O-])s1)C2=O`, the growth in [1] is 71.8%; in assay [2], 97.1%; in assay [3] it was 82%; in assay [4], 92.4%; in assay [5], 70.9%; in [6], 14.6%. Also, the growth in [7] is -65% (active); in assay [8] it was 78.5%; in assay [9], 103%; in assay [10], 67.3%.
Take `Cc1ccc(Cl)cc1Nc1nc(C(F)(F)F)ccc1C(=O)N/N=C/c1c(Cl)cccc1Cl`: the growth in assay [1] was 6.65% (active); in assay [2], -40.5% (active); in assay [3] it was 17.8%; in [4], 7.32% (active); in [5], -0.639% (active); in [6], -31% (active). For the same molecule, the growth in [7] is -16.7% (active); in [8], -9.23% (active); in [9], -32.6% (active); in assay [10], -51.5% (active).
For the molecule `Cc1ccc(/C=C2\CN(Cc3cn(CCNc4ccnc5cc(Cl)ccc45)nn3)C/C(=C\c3ccc(C)cc3)C2=O)cc1`, the growth in assay [1] is -26.8% (active); in assay [2], -66.9% (active); in assay [3], 5.6% (active); in [4] it was -64.5% (active); in [5], -51% (active); in assay [6], -42.6% (active). In addition, the growth is -49.5% (active) in assay [7], -17.2% (active) in assay [8], -36% (active) in assay [9] and -66.7% (active) in assay [10].
For the molecule `C=CCN1C(=O)/C(=C\c2ccc3c(c2)CCC3)SC1=S`, the growth in assay [1] was 90.3%; in assay [2], 96.7%; in [3], 106%; in assay [4], 76.3%; in assay [5] it was 107%; in assay [6], 91.5%. Moreover, the growth was -22.1% (active) in [7], 105% in [8], 104% in [9] and 109% in assay [10].
For `CCOC(=O)Cn1nnc(-c2ccc(OCc3ccccc3F)cc2)n1`, the growth in assay [1] was 89%; in assay [2] it was 103%; in assay [3], 98.7%; in assay [4], 87.1%; in [5] it was 102%; in assay [6], 75.5%. For the same molecule, the growth in assay [7] was 52.3%; in assay [8], 90.8%; in [9] it was 97.2%; in assay [10], 103%.
Consider `O=[N+]([O-])c1ccc(-c2nc(-c3ccccc3)c(-c3ccccc3)n2-c2ccccc2)cc1`, for which the growth in assay [1] is 25.2%; in [2], 57%; in assay [3], 58.5%; in assay [4], 38.2%; in assay [5], 36.4%; in [6] it was -12.6% (active). Besides, the growth in assay [7] was -11.7% (active); in [8] it was 34.6%; in assay [9], 57.3%; in assay [10], 68.1%.
With `COc1cc(C2C=C(c3ccc(Cl)cc3)N=C3SC(C)=CN32)cc(OC)c1OC` (stereo not given), the growth was 93.8% in assay [1]; 96.9% in assay [2]; 97.3% in assay [3]; 109% in assay [4]; 102% in assay [5]; 95.2% in assay [6]. Also, the growth in [7] is 69.9%; in assay [8] it was 83.8%; in assay [9], 89.5%; in assay [10] it was 109%.
In the case of `COc1ccc(OC)c([N+](=O)[O-])c1C=O`, the growth in assay [1] was 107%; in assay [2], 92%; in [3], 101%; in [4] it was 78.2%; in [5], 108%; in assay [6] it was 91.1%. Moreover, the growth in assay [7] is 76.9%; in assay [8], 101%; in assay [9], 110%; in assay [10], 124%.
In the case of `CN(C)CCCN1c2ccccc2Sc2ccc(C(F)(F)F)cc21`, the growth in assay [1] is 47%; in assay [2], 54.7%; in assay [3], 37.1%; in [4] it was 37.2%; in assay [5], 13.8%; in assay [6] it was -9.96% (active). The growth in [7] is -15.2% (active); in assay [8], 53.3%; in [9], 9.65% (active); in assay [10], -77.8% (active).
For the molecule `Cc1ccc(-c2cc(-c3cccc(Nc4ccnc5cc(Cl)ccc45)c3)nc3nc(N)[nH]c(=O)c23)cc1`, the growth is 100% in [1]; 96.6% in assay [2]; 91.3% in assay [3]; 113% in assay [4]; 110% in [5]; 14.6% in assay [6]. The growth was 21% in assay [7], 102% in [8], 94.9% in [9] and 125% in [10].
